Columns and labels:
Assay in all cases: PBM binding z-score (relative to random genomic background probes); higher = stronger binding; sequences stand for … in GC…GCGATTGACAGCGTAGAATGAAGG
[1] = system: PPARg:RXRa DBDmut IVT, anti-RXR (DBD mutation: RXRa K156A/R161A, NR concentration 270 nM, RXRa partner concentration 90 nM)
How it was run: (§1)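 Random background probes are the reference for binding z-scores. These scores derive from regression-normalized fluorescence on custom Agilent 4×180K protein-binding microarrays incubated 1 h with ligand-free nuclear receptor dimers. Binding was detected with antibodies against each partner (one per run).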

[2] = system: PPARg:RXRa IVT, anti-PPARg (NR concentration 270 nM, RXRa partner concentration 90 nM)
How it was run: as §1

[3] = system: PPARg DBDmut:RXRa IVT, anti-PPARg (DBD mutation: PPARg1 K132A/R137A, NR concentration 270 nM, RXRa partner concentration 90 nM)
How it was run: as §1

[4] = system: PPARg DBDmut IVT, anti-PPARg (DBD mutation: PPARg1 K132A/R137A, NR concentration 270 nM)
How it was run: as §1

[5] = system: PPARg homodimer (NR concentration 180 nM)
How it was run: as §1

[6] = system: PXR:RXRa (NR concentration 270 nM, RXRa partner concentration 90 nM)
How it was run: as §1

[7] = system: PXR homodimer (NR concentration 270 nM)
How it was run: as §1

[8] = system: RARa:RXR (NR concentration 270 nM, RXRa partner concentration 90 nM)
How it was run: as §1

[9] = system: RARa homodimer (NR concentration 270 nM)
How it was run: as §1

[10] = system: RARb:RXRa (NR concentration 270 nM, RXRa partner concentration 90 nM)
How it was run: as §1

[11] = system: RARb homodimer (NR concentration 270 nM)
How it was run: as §1

[12] = system: RARg:RXRa (NR concentration 270 nM, RXRa partner concentration 90 nM)
How it was run: as §1

[13] = system: RARg homodimer (NR concentration 270 nM)
How it was run: as §1

[14] = system: RXRa DBDmut IVT, anti-RXR (DBD mutation: RXRa K156A/R161A, NR concentration 90 nM)
How it was run: as §1

[15] = system: RXRa homodimer (NR concentration 180 nM)
How it was run: as §1

[16] = system: THRa:RXRa (NR concentration 90 nM, RXRa partner concentration 90 nM)
How it was run: as §1

[17] = system: THRa homodimer (NR concentration 90 nM)
How it was run: as §1

[18] = system: VDR homodimer (NR concentration 270 nM)
How it was run: as §1

Sequence	PBM binding z-score [1]	PBM binding z-score [2]	PBM binding z-score [3]	PBM binding z-score [4]	PBM binding z-score [5]	PBM binding z-score [6]	PBM binding z-score [7]	PBM binding z-score [8]	PBM binding z-score [9]	PBM binding z-score [10]	PBM binding z-score [11]	PBM binding z-score [12]	PBM binding z-score [13]	PBM binding z-score [14]	PBM binding z-score [15]	PBM binding z-score [16]	PBM binding z-score [17]	PBM binding z-score [18]
CCTTACGGGTCACAGACAGGTTATAGCATTTGGA	3.72	4.63	1.16	0.89	2.76	3.87	0.387	4.91	0.967	4.01	3.16	5.97	4.84	1.77	5.47	3.03	0.316	0.727
CGTCCAAGGTCAGAGAGATCAGTGAATGCCGAGT	2.6	2.11	0.0329	-0.28	1.89	2.74	0.829	3.01	-0.15	4.62	3.33	4.47	5.03	2.73	3.39	3.31	1.57	1.58
ATCTCTAGGTAACCAAGTACAGTGAATGCCGAAC	3.29	3.07	1.88	1.42	0.713	0.0867	0.597	-0.0145	1.1	0.347	0.221	0.424	0.577	0.152	0.115	0.827	0.385	0.365
CGTCCAGGGTCAATGCTAGGTCAGTGAAAGCATT	1.7	3.15	-0.224	0.0209	3.59	4.54	-0.194	6.03	0.75	4.82	4.65	7.39	5.63	2.78	5.37	4.35	1.79	2.33
ACAGACAGGTGATGAAGGTAACCCAGGCTATCAT	-0.12	0.789	0.463	0.0514	0.225	-0.103	-0.0491	0.412	-0.333	0.413	0.672	0.398	0.392	-0.925	0.473	0.892	0.124	-0.253
CGTCCAAGGTCAGAGAGGTCAGTAAATGCCGAGT	2.74	3.23	0.177	0.266	4.38	5.96	12	5.41	1.88	5.28	5.22	5.95	7.02	3.45	5.43	4.24	2.87	5.99
ACTAGTTGGTCAGCTGAGGTCACACGCAATTCGG	1.54	2.63	0.387	0.616	2.87	5.51	1.79	4.68	0.262	3.53	4.17	4.1	4.4	1.4	4.02	5	5.12	3.63

Source: the supplement of paper PMC6555819
